Measured values from PubChem BioAssay AID588849 (Broad Institute, 2011).
Potency and affinity values are given separately.

Biological target: CAAX prenyl protease 2 (Homo sapiens) (UniProt Q9Y256)
Test: human Rce1 protease inhibitors, dose response, biochemical, yeast membranes, quenched-peptide fluorescence, cherry-pick (AID 588849)
Settings: yeast membrane fractions expressing human Rce1, quenched-peptide fluorescence, 4 h; series mostly up to 10 µM; activity change, negative = inhibition: at the top concentration; call rule not given here

Sequence of CAAX prenyl protease 2 (Homo sapiens) (Q9Y256 whole entry, looked up): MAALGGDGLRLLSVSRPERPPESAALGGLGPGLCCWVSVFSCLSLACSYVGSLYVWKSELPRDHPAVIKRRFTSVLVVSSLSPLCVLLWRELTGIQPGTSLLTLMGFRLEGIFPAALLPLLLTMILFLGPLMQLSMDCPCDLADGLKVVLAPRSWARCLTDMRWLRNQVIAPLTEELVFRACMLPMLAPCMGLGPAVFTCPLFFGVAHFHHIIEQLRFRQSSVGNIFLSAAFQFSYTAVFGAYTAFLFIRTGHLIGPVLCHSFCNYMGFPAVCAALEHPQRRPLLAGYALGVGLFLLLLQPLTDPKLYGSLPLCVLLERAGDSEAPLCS

Activity change, negative = inhibition, inactive:
O=C(c1cnc(Cl)c(Cl)c1)N1CCC(Cc2ccccc2)CC1 1.23%
CCOC(=O)c1nnn2c1nc(N1CCOCC1)c1ccccc12 5.58%
COc1cc2cc(C(=O)O)[nH]c2c(OC)c1OC -9%
COc1cc2ccccc2cc1C(=O)N(CCN(C)C)c1nc2ccc(C)cc2s1 -32.8%
O=C(O)CCC(=O)c1ccc(-c2ccccc2)cc1 -1.99%
COC(C/C=C\C(=O)[C@H](C)OCc1ccccc1)OC 2.11%
CCn1nc(C)cc1C(=O)NC1CC(C)(C)Cc2c1cnn2-c1cccc(F)c1 (stereo not drawn) 3.87%
COc1ccccc1-n1c(-c2ccccc2)c[nH]c1=S -13.2%
O=C(Nc1ccc(N2CCOCC2)c(Cl)c1)c1cc2ccccc2o1 3.89%
COC(=O)c1ccccc1NC(=O)NCc1cccnc1 -5.73%
Cc1nn(CCC(=O)O)c2nc(-c3cccnc3)cc(C(F)(F)F)c12 -20.6%
Oc1c(N=NC(=S)Nc2ccccc2F)c2ccccc2n1Cc1ccccc1Cl -16%
COc1cccc2sc3ccc(C#CC4(O)CCCCC4)cc3c(=O)c12 -14.2%
COc1cc2c(cc1OC)C(C)N(C(=O)CCNC(=O)c1ccccc1)CC2 (stereo not drawn) -20%
N=c1c2c(ncn1Cc1ccco1)Oc1ccc3ccccc3c1C2c1ccccc1 (stereo not drawn) -9.08%
NC(=NCCCCCCN=C(N)/N=C(\N)Nc1ccc(Cl)cc1)/N=C(\N)Nc1ccc(Cl)cc1 4.17%
CS(=O)(=O)c1ccc(C(=O)OCC(=O)N(CCc2ccccc2)Cc2ccccc2)cc1 0.478%
Cc1c(C)c2ccc(OC(C)C(=O)NCCCN3CCOCC3)c(C)c2oc1=O (stereo not drawn) -23.6%
